# BAZ2B block = inhibitors of human BAZ2B bromodomain; AID 504333; Q9UIF8; AlphaScreen BAZ2B-H3K14Ac peptide displacement; Potency, µM (highest dose often 114 µM), inactives show at the highest dose activity change, negative = inhibition, most hits filed as inhibitors; 360,000 tested, 4.4% active; also: % is scaled to controls: 0 for no effect and ±100 for the full control effect; nearly all actives have a fitted effect of over 60% in size
#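 Compounds, titrated to a top concentration of 110 uM, were incubated 30 min at room temperature with preformed BAZ2B/acetyl-K14 H3 peptide complex (50 nM each). Proximity signal was measured by AlphaScreen after 20 min with beads.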
# JMJD2A Tudor = blocks the human JMJD2A Tudor domain | O75164 | AlphaScreen JMJD2A-Tudor / H3K4me3 peptide binding | Potency, µM (series often up to 114 µM), inactives show top-dose activity change, negative = inhibition, most hits filed as inhibitors | 390,000 tested, 4.4% active; also: % is scaled to controls: 0 for no effect and ±100 for the full control effect; nearly all actives have a fitted effect of over 50% in size
# GLS inhibitor = blocks human kidney-isoform glutaminase activity; Potency, µM (series often up to 45.5 µM), without a hit: at the highest dose activity change, negative = inhibition, actives largely listed as inhibitors; AID 624170; GLS enzymatic activity, qHTS titration; O94925; 410,000 tested, 0.21% active; also: % is scaled to controls: 0 for no effect and ±100 for the full control effect
#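 Coupled fluorescence readout: glutamate oxidase/HRP/Amplex Red detect glutamate formed by hKGA from L-glutamine (1 mM solution added). Buffer 45 mM KH2PO4 pH 8.2, 0.02% Tween-20; reads at t0 and 30 min RT.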
# G9a inh = blocks human histone lysine methyltransferase G9a | 350,000 tested, 8.8% active | G9a H3K9 monomethylation, AlphaScreen, 2 h | Q96KQ7 | Potency, µM (titrated, usually from 102 µM), without a hit: at the top dose activity, negative = inhibition, most hits filed as inhibitors; also: % is scaled to controls: 0 for no effect and ±100 for the full control effect; nearly all actives have a fitted effect of over 75% in size
# Target sequence (Q96KQ7 913-1193 limits assumed): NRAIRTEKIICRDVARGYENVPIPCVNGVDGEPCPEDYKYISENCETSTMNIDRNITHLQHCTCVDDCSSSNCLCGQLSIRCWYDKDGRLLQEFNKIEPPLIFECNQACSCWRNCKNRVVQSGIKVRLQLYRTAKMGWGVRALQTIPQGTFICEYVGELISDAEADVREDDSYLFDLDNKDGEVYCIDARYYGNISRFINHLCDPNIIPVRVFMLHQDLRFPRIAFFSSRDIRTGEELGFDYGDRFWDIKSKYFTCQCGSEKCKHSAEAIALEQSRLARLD
#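 Readings reflect AlphaScreen signal from monomethyl-H3K9 antibody detection. HMT at 20 nM; substrate b-H3K9 500 nM; cofactor SAM 20 uM; 2 h RT reaction; compounds tested as titrations in qHTS with 15 min preincubation.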
# HP1b binding inh = inhibitors of HP1-beta chromodomain binding to methylated histone tails | P83916 | AlphaScreen HP1-beta / biotin-H3K9me3 peptide binding | Potency, µM (titrated, usually from 114 µM), for the others: top-dose activity change, negative = inhibition, actives largely listed as inhibitors | 390,000 tested, 0.56% active; also: nearly all actives have a fitted effect of over 70% in size
# Target sequence (P83916 whole entry, looked up): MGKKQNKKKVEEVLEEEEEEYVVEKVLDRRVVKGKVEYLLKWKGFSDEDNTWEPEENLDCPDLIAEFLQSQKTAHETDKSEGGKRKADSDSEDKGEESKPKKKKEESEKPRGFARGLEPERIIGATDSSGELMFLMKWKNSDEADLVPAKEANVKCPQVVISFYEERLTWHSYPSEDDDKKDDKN
#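 Compound inhibition of the preformed complex between 50 nM HP1-beta and 50 nM biotinylated H3K9me3 peptide was read by AlphaScreen. Buffer was PBS pH 7.4 with 0.01% Tween-20. Incubations ran 30 min at room temperature, with 10 ug/mL donor/acceptor beads.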
# * hit, by the source's call; ? = inconclusive; nt = not tested or not shown; ! = a repeat was not active; [ ] = another dose, or the depositor's remark. Hits are enriched below; roughly 10% of the tested compounds scored in any of these assays. Calls follow the shape of the dose curve; as a rule, active = well fitted curve in the direction sought with a large enough effect; inconclusive = small, poorly fitted or top-dose-only effect, or another doubt; inactive = no such curve, though single readings can be large; an effect the other way counts as inactive or inconclusive. Potency is read from the fitted curve at half-maximal effect.
SMILES,BAZ2B block,JMJD2A Tudor,GLS inhibitor,G9a inh,HP1b binding inh
O=C(NCC1CCCO1)C(c1cccs1)N(Cc1ccccc1)C(=O)c1ccc(-c2ccccc2)[nH]1 (centres undefined),?,?,4.3%,?,?
COc1ccc(OC)c(C2NC(=O)c3sc(=S)n(-c4ccccc4)c3N2)c1 (centres undefined),?,-31.3%,2.0%,3.98µM*,14.2%
CS(=O)(=O)c1[nH]nc(-c2cccc(Cl)c2)c1C#N,-4.0%,-3.9%,0.0%,4.3%,24.7%
Cc1cc(C(=O)CSc2ncccn2)c(C)n1Cc1ccco1,8.1%,-11.0%,-4.1%,44.7µM*,48.0%
CC(C)OC(=O)CC1=NC(=O)CS1,-4.1%,17.1%,3.5%,18.6%,23.9%
COC(=O)CCc1sc(Nc2ccccc2)nc1-c1ccc(OC)cc1,?,?,3.4%,11.2µM*,-21.4%
O=C(O)/C=C\C(=O)NCc1cccnc1,-26.5%,-15.9%,2.2%,?,27.3%
O=C(c1ccc([N+](=O)[O-])cc1)N1CCN(C(=O)c2cccs2)CC1,-4.4%,-9.7%,3.7%,43.0%[59 µM],7.1%
O=C(Nc1nccs1)c1cc(Cl)ccc1[N+](=O)[O-],-3.6%,-25.3%,5.8%,-8.5%[59 µM],-1.3%
Clc1ccc(OCc2nnc(SCc3nc4ccccc4[nH]3)n2Cc2ccco2)cc1,-31.2%,?,8.6%,39.8µM*,-7.6%
CC(C)COC(=O)CNc1n[nH]c(=S)[nH]c1=O,3.6%,50.1µM*,21.9%,-8.2%[12.7 µM],-1.9%
O=C(O)C(Cc1c[nH]c2ccccc12)NS(=O)(=O)c1ccc(Cl)cc1 (centres undefined),8.2%,0.6%,1.9%,?,13.0%
Cc1ccc(NS(=O)(=O)c2cc(NC(=O)c3ccc4c(c3)NC(=O)CS4)ccc2C)c(C)c1,-24.1%,?,-28.3%,7.94µM*,?
Cc1cccc(NC(=S)N/N=C/C(C)c2ccccc2)c1C (centres undefined),?,?,-9.5%,?,26.1%
O=C(NNc1nc2cc3c(cc2s1)OCO3)c1ccc(F)cc1,16.4%,-20.0%,4.4%,8.91µM*,3.1%
Cc1ccc(-c2nnc(-c3ccccc3)c(-c3ccccc3)n2)cc1,-14.2%,-9.9%,0.5%,?,34.5%
O=C(NC1=NCCS1)c1ccc(Cl)c(S(=O)(=O)N2CCCCCC2)c1,-2.6%,-23.2%,-10.6%,-1.7%,43.1%
O=C(Nc1ccccc1-c1ccccc1)c1cc(C(F)(F)F)cc(C(F)(F)F)c1,-0.4%,-3.4%,-12.9%,20.6%[59 µM],40.3%
C=C(C)C1CC=C(C)/C(=N\NC(=O)CNc2cccc3ccccc23)C1 (centres undefined),-2.7%,-24.5%,-3.0%,10µM*,22.8%
Clc1ccc(SCCn2cncn2)cc1,?,44.7µM*,-3.3%,?,?
CCOC(=O)c1cnc(Nc2nc3ccccc3o2)nc1C,?,-15.3%,1.4%,4.0%[0.501 µM],23.2%
CCCn1c(=S)[nH]c2sc3c(c2c1=O)CCCC3,-3.7%,-32.5%,-1.0%,-5.4%,22.1%
Cc1ccc(C(=O)NCCCNC(=O)c2ccc(C)nc2)cc1,0.6%,-10.6%,-1.6%,10.4%,0.3%
COc1cc(CC(=O)NCC(C)(C)N2CCOCC2)cc(OC)c1OC,1.4%,-4.7%,-1.3%,50.1µM*,14.8%
COc1ccc(C)cc1Nc1n[n+](-c2ccccc2)c(-c2ccc(OC)c(OC)c2OC)s1,?,?,-7.0%,nt,-2.8%
SMILES,BAZ2B block,JMJD2A Tudor,GLS inhibitor,G9a inh,HP1b binding inh
Cc1ccccc1Nc1nnc(SCC(=O)NC(=O)NCc2ccco2)s1,-37.4%,?,?,35.5µM*,-5.2%
O=C(O)C/C(=C\c1cccc(NC(=O)c2ccccc2Cl)c1)c1nc2ccccc2s1,79.4µM*,35.5µM*,30.6%,36.3%[12.7 µM],-0.7%
CN1CCN(c2ncc3c(n2)CCN(Cc2cc(Br)cs2)C3)CC1,?,56.2µM*,6.8%,?,-1.9%
CN1CCc2nc3sc(C(=O)Nc4c(F)cccc4F)c(N)c3cc2C1,-38.4%,-26.5%,3.3%,15.8µM*,25.9%
Cc1ccc2[nH]cc(CCNC(=O)CN3C(=O)c4ccccc4C3=O)c2c1,?,-7.9%,-4.0%,?,36.5%
Nc1c(-c2ccccc2)cc[nH]c1=O,nt,8.91µM*,nt,nt,nt
Cc1cc(C)n(C(=O)CSc2nc3ccccc3o2)n1,16.7%,-9.0%,1.9%,79.4µM*,31.2%
O=C(O)COc1ccc(/C=C/c2nc(-c3ccccc3O)n[nH]2)cc1,-29.5%,-1.0%,18.3%,12.6µM*,33.3%
O=C(NCc1ccc(Cl)cc1)c1ccc2c(=O)n(CC3CCCO3)c(=S)[nH]c2c1 (centres undefined),1.7%,-18.9%,-3.1%,-3.6%,37.3%
Cc1ccc(NC(=O)CN(C)CCOc2ccccc2)c([N+](=O)[O-])c1,-36.8%,?,-21.4%,?,?
OCC1(CCOc2ccccc2)CCN(Cc2ccccc2C(F)(F)F)CC1,-6.3%,-1.4%,9.2%,2.4%,43.3%
O=C(/C=C/c1cccnc1)c1ccc(O)cc1,-13.0%,-17.5%,-3.8%,-1.8%,7.7%
COc1ccc(N2CCN(C(=O)CSc3ccccc3)CC2)cc1,79.4µM*,-29.4%,18.3%,?,4.0%
O=C(CC1NCCc2ccccc21)Nc1ccccc1Cl (centres undefined),1.3%,-3.3%,3.4%,-1.0%,22.0%
COC(=O)Nc1nc2ccc(-c3n[nH]c(=O)c4ccccc34)cc2[nH]1,?,?,-17.5%,50.1µM*,10.9%
COc1cccc(-c2nc(N3CCCCC3C)c3ccccc3n2)c1O (centres undefined),?,39.8µM*,-7.6%,44.7µM*,-35.8%
O=C(CSc1nncs1)NC(=O)NCc1ccco1,nt,-18.5%,-0.5%,-32.2%,19.0%
OCc1ccc(O)c2ncccc12,1.41µM*,39.8µM*,10.4%,1.1%[0.501 µM],20.8%
O=C(COC(=O)c1cc2ccccc2o1)c1ccccc1,7.7%,19.0%,0.3%,-24.6%[12.7 µM],68.5%
Cc1nnc(NC(=O)CC(C)c2ccccc2)s1 (centres undefined),8.5%,8.2%,2.5%,nt,31.9%
CN(C(=O)c1ccc(OC2CCN(Cc3ccccn3)CC2)cc1)C1CCCCC1,-23.9%,-13.8%,-2.9%,19.1%,55.5%
C/C=C/c1ccc(O)c(OC)c1,?,-31.3%,22.0%,10µM*!,?
COc1ccc(C(=O)O)cc1NC(=S)NC(=O)c1ccc(-c2ccc(Cl)cc2)o1,?,?,10.2%,44.7µM*,-21.3%
CC(C)Oc1ccc(OCCn2c(=S)[nH]c3c(N)ncnc32)cc1,-33.7%,5.62µM*,-7.7%,2.51µM*,?
COc1ccc(N=C2SC(CC(=O)Nc3ccccc3)C(=O)N2Cc2ccco2)cc1 (centres undefined),-5.0%,-17.8%,4.4%,?,24.8%
c1cc(CNCCN2CCNCC2)ccn1,nt,-9.7%,-27.2%,nt,20.7%
CCCSc1nc(-c2ccc(OC)cc2)cc(-c2ccccc2OC)c1C#N,22.3%,21.6%,-4.3%,1.78µM*,-38.7%
COc1ccc(Nc2nnc(-c3ccc(O)cc3)c3ccccc23)cc1C(N)=O,-13.9%,-15.6%,7.94µM*,-8.5%,25.5%

# From PubChem
